Assay outcomes as filed in PubChem BioAssay.
FLuc counter = inhibits or activates purified firefly luciferase, miR-21 counter-screen; P08659; purified FLuc, Km substrates, luminescence inhibition; Potency, µM (series often up to 57.5 µM), usual class: inhibitors; 360,000 compounds, 6.9% hits; AID 588342; also: nearly all actives have a fitted effect of over 55% in size
Target sequence (P08659 whole entry, looked up): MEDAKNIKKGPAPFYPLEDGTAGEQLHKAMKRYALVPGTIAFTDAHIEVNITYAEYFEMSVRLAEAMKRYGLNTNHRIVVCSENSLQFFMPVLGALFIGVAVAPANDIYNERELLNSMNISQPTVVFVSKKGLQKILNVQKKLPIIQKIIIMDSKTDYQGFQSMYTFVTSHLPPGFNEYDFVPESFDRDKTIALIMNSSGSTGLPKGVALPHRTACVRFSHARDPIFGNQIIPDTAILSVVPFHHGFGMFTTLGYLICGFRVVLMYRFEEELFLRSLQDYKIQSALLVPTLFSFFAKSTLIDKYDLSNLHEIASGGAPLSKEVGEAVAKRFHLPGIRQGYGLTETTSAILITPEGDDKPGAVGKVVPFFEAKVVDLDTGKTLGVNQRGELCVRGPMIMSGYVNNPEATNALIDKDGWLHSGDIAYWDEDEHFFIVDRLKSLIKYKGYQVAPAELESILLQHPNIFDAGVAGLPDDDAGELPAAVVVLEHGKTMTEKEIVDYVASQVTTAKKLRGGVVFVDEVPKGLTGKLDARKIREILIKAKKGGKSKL
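Purified P. pyralis luciferase (10nM final) with 10uM D-luciferin and 10uM ATP (Km levels) in 50mM Tris acetate pH 7.5, 10mM Mg acetate, 0.01% Tween-20, 0.05% BSA; qHTS 6-point titration, ~60 µM downward; luminescence read.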
ELG1 genotoxic = induces genotoxicity in HEK293T cells with luciferase-tagged ELG1. HEK293T ELG1-luciferase reporter, luminescence, 16 h. Potency, µM (series often up to 46 µM), usual class: activators. 330,000 compounds, 1.3% hits; also: nearly all actives have a fitted effect of over 60% in size
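Reporter readout depends on ELG1 protein level, which increases with genetic stress. After 16 hr compound exposure at 37 °C, luciferase activity was quantified using ONE-Glo.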
NPC1 prom act = NPC1 promoter activation; Huh7 NPC1 promoter luciferase reporter, 24 h; Potency, µM (doses to about 9.22 µM), hits mostly activators; 320,000 compounds, 2.4% hits; AID 485313; also: nearly all actives have a fitted effect of over 60% in size
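Luminescence from an NPC1 promoter-driven luciferase reporter in stably transfected Huh7 cells was measured after 24 h compound treatment at 37 °C, followed by 10 min ambient incubation with luciferase detection reagent.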
SMN2 splice up = enhancers of SMN2 splice variant expression | Potency, µM (top dose mostly 46.1 µM), most hits filed as activators | AID 1458 | HEK293 SMN2-luciferase splicing reporter, luminescence, 30-36 h | 210,000 compounds, 2.8% hits; also: nearly all actives have a fitted effect of over 55% in size
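HEK293 cells carry an SMN2 minigene-luciferase reporter in which exon 7 inclusion puts luciferase in frame. Cells were seeded at 2000 cells/well, attached for 10-12 hours, then exposed to compounds for 30-36 hours at 37C before ONE-Glo luminescence.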
Rab9 prom act = activators of Rab9 promoter; Huh7 Rab9 promoter-luciferase reporter, luminescence, 24 h; Potency, µM (doses to about 9.22 µM), most hits filed as activators; 320,000 compounds, 2.8% hits; AID 485297; also: nearly all actives have a fitted effect of over 60% in size
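Quantitative HTS format; Huh7 Rab9-luciferase reporter cells (1500/well) receive compound 2 h post-plating, incubate 24 h at 37 °C, then get luciferase reagent for 10 min before luminescence reading.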
Of the large screens only hits and unclear results are named; the others gave an inactive call. This is a sample that favours compounds with a hit; in the whole collection about 7.4% have one here. Calls follow the shape of the dose curve; as a rule, active = well fitted curve in the direction sought with a large enough effect; inconclusive = small, poorly fitted or top-dose-only effect, or another doubt; inactive = no such curve, though single readings can be large; an effect the other way counts as inactive or inconclusive.

COc1ccc(CNC(=O)C(=O)NCC(c2cccnc2)N2CCN(c3ccccc3)CC2)cc1 (stereo unspecified)	none (no result: ELG1 genotoxic, NPC1 prom act, SMN2 splice up, Rab9 prom act)
CC(C)Cc1nn2c(=O)cc(COC(=O)c3ccccc3NC(=O)c3ccccc3)nc2s1	none (no result: ELG1 genotoxic, NPC1 prom act, SMN2 splice up, Rab9 prom act)
COc1cccc(-n2cc(-c3ccc(F)cc3)[nH]c2=S)c1	FLuc counter inconclusive, ELG1 genotoxic inconclusive, NPC1 prom act 1.58µM, Rab9 prom act 0.316µM (no result: SMN2 splice up)
CC(=O)Nc1cccc(C(=O)Nc2ccccc2C(=O)O)c1	FLuc counter 24µM
CS(=O)(=O)c1ccc2nc(NC(=O)c3cccc([N+](=O)[O-])c3)sc2c1	FLuc counter 1.7µM, ELG1 genotoxic inconclusive, NPC1 prom act 1.6µM, Rab9 prom act 1.3µM (no result: SMN2 splice up)
Cc1ccc(-c2cn3nc(N4CCC(C(=O)Nc5ccccc5C)CC4)sc3n2)cc1	none (no result: ELG1 genotoxic, NPC1 prom act, SMN2 splice up, Rab9 prom act)
COc1cccc(Nc2nc(-c3sc(C)nc3C)cs2)c1	FLuc counter 19µM (no result: SMN2 splice up)
O=C(Cc1cccc2ccccc12)Nc1nc2ccccc2[nH]1	none
Cc1ccc(C(=O)N/N=C2\CCCc3ccccc32)c(C)c1	FLuc counter 6.01µM, NPC1 prom act 2.82µM, SMN2 splice up 12.6µM, Rab9 prom act inconclusive
O=C(COC(=O)c1cccnc1SCC(=O)NCc1ccccc1)NCc1ccccc1	FLuc counter 2.7µM
CC(=O)Nc1cccc(-c2nc(-c3ccccc3)no2)c1	FLuc counter 2.4µM (no result: ELG1 genotoxic, NPC1 prom act, SMN2 splice up, Rab9 prom act)
CC1(C)CC(=O)c2cc(-c3nc(-c4ccc(F)cc4)cs3)c(=O)[nH]c2C1	none (no result: ELG1 genotoxic, NPC1 prom act, Rab9 prom act)
COc1ccc(C2CN=NC23CCc2ccccc2C3=O)cc1 (stereo unspecified)	FLuc counter 17µM (no result: SMN2 splice up)
O=C(/C=C\c1ccc2c(c1)OCO2)NC1CC(=O)N(c2cccc(F)c2)C1 (stereo unspecified)	none (no result: ELG1 genotoxic, NPC1 prom act, SMN2 splice up, Rab9 prom act)
O=S(=O)(NCC(c1cccs1)S(=O)(=O)c1ccccc1)c1ccc(F)cc1 (stereo unspecified)	none (no result: ELG1 genotoxic, NPC1 prom act, SMN2 splice up, Rab9 prom act)
Cc1ccc(N=Nc2c(C)[nH]n(-c3ccccc3)c2=O)cc1Br	none (no result: SMN2 splice up)
CCn1c2ccccc2c2cc(/C(C)=N/O)ccc21	none
O=C(c1ccccc1)N1CCSc2sccc2C1=O	FLuc counter 24µM, NPC1 prom act inconclusive, Rab9 prom act inconclusive
Cc1ccc(-c2nnc(-c3cccs3)o2)cc1	FLuc counter 6.7µM, ELG1 genotoxic 5.2µM, NPC1 prom act 3.5µM, SMN2 splice up 13µM, Rab9 prom act 1.6µM
CC(C)C(=O)N1CCc2cc(-c3csc(N)n3)ccc21	FLuc counter 13µM, NPC1 prom act inconclusive, SMN2 splice up 13µM, Rab9 prom act 3.5µM
CCCS(=O)(=O)N1CC(=O)N(c2cccc(Cl)c2C)C(C)(C(=O)NC2CCCC2)C1 (stereo unspecified)	none (no result: ELG1 genotoxic, NPC1 prom act, SMN2 splice up, Rab9 prom act)
CC(/C=N/Nc1ccc2nncn2n1)=C\c1ccccc1	FLuc counter 15µM (no result: SMN2 splice up)
Cc1cc(N)n(-c2ccc(Cl)cc2)n1	none
COc1ccc(N(C)C(=O)NCc2noc3ccc(C)cc23)c(OC)c1	none (no result: ELG1 genotoxic, NPC1 prom act, SMN2 splice up, Rab9 prom act)
Cc1sc(NC(=O)c2ccco2)c(C(c2cccnc2)N2CCN(c3ccc(F)cc3)CC2)c1C (stereo unspecified)	ELG1 genotoxic 0.52µM
Cc1ccc2c(c1)COc1c3ccc(C(=O)O)cc3nn1-2	FLuc counter 1.3µM, Rab9 prom act inconclusive (no result: SMN2 splice up)
CCOC(=O)N/N=C\c1ccccc1OC/C=C/c1ccccc1	FLuc counter 4.3µM, ELG1 genotoxic inconclusive, NPC1 prom act inconclusive (no result: SMN2 splice up)
O=C1C2=C(Nc3ccccc3SC2c2ccco2)c2ccccc21 (stereo unspecified)	FLuc counter inconclusive
Cc1ccc(-n2nc(C)c3c(C)c(CCC(=O)NCc4ccccc4Cl)c(C)nc32)cc1	none (no result: ELG1 genotoxic, NPC1 prom act, Rab9 prom act)
CC(C)CCN(C(=O)c1csnn1)C(C(=O)NC1CCCC1)c1ccc(F)cc1 (stereo unspecified)	FLuc counter 19µM (no result: SMN2 splice up)
Cc1ccc2nc(NC(=O)c3ccc(Cn4cc(Cl)cn4)o3)sc2c1	FLuc counter 7.57µM
Cc1ccc(Sc2ccc(N3CCCC(C(=O)Nc4ccc(F)c(Cl)c4)C3)nn2)cc1 (stereo unspecified)	none (no result: ELG1 genotoxic, NPC1 prom act, Rab9 prom act)
Cc1ccc(C(=O)NCCc2csc(C)n2)cc1	FLuc counter 9.5µM, ELG1 genotoxic 18µM, NPC1 prom act inconclusive, SMN2 splice up 14µM, Rab9 prom act 3.2µM
COc1ccc(OCC2c3cc(OC)c(OC)cc3CCN2C(=O)COc2ccc(Cl)cc2Cl)cc1 (stereo unspecified)	none (no result: ELG1 genotoxic, NPC1 prom act, SMN2 splice up, Rab9 prom act)
Cc1ccc(CSc2nnc(SCC(=O)N/N=C/c3c(C)nn(-c4ccccc4)c3C)s2)cc1	FLuc counter 4.26µM, NPC1 prom act inconclusive, Rab9 prom act inconclusive
COc1ccc(COC(=O)c2ccc3c(=O)n4c(nc3c2)CCC4)cc1F	none (no result: SMN2 splice up)
CCOC(=O)C1(Cc2ccccc2Cl)CCN(C(=O)c2cnccn2)CC1	FLuc counter 15µM, ELG1 genotoxic inconclusive, NPC1 prom act inconclusive, Rab9 prom act 2.8µM (no result: SMN2 splice up)
CCOc1ccc(N(CC(=O)NCc2ccccc2C)S(C)(=O)=O)cc1	FLuc counter 13µM, ELG1 genotoxic inconclusive, NPC1 prom act 3.2µM, Rab9 prom act inconclusive (no result: SMN2 splice up)
Cc1ccc(-c2nnc(COC(=O)c3ccco3)o2)cc1	FLuc counter 13µM (no result: SMN2 splice up)
